# ChEMBL document CHEMBL3988442, “University of Dundee, Small-Polar-MMV Screening Library” (2021)
# The whole screen tested about 66,000 compounds, of which about 960 (1.5%) showed an effect of 50% or more. What follows is part of a selection rich in strong results, with near analogues and random picks from the rest.
# Tested on: Trypanosoma brucei
# Assay: Trypanosoma brucei 72 hour study
# Type: functional, organism-based
# Parameters: scale not given: in the data most compounds retested in dose-response had high values
compound,measurement,setting,value
Cc1[nH]c2ccccc2c1-c1ccnc(N[C@@H](CO)C(C)C)n1,Percent Effect,"30.3 µM, […]",11.27%
CC(C)c1[nH]c2ncccc2c1CN1CCOCC1.Cl,Percent Effect,"30.3 µM, […]",-24.02%
CN(C)CCN1CCOCC2(C1)CN(Cc1ccsc1)CCO2.O=C(O)C(F)(F)F.O=C(O)C(F)(F)F.O=C(O)C(F)(F)F (stereo not drawn),Percent Effect,"30 µM, 30.03 µM",38.01%
Cc1ccccc1N1CCN(c2cc(N(C)C)ncn2)C(C)C1 (stereo not drawn),Percent Effect,"30 µM, 30.03 µM",6.135%
Cc1ccc(N2CCN(c3ccccc3C)CC2C)nn1 (stereo not drawn),Percent Effect,"30 µM, 30.03 µM",-104.7%
Cc1ccccc1N1CCN(c2ccncn2)C(C)C1 (stereo not drawn),Percent Effect,"30 µM, 30.03 µM",96.97%
Cc1noc(C)c1-c1cccc(C2CN(CC(=O)N(C)C)CCO2)n1.O=CO (stereo not drawn),Percent Effect,"30.3 µM, […]",-10.64%
Cc1nc(CN2CCC3(CCN(Cc4nccn4C)CC3)C2=O)cs1.O=C(O)C(F)(F)F.O=C(O)C(F)(F)F,Percent Effect,"30.3 µM, […]",-13.64%
O=C(O)C(F)(F)F.O=C1C[C@H]2[C@@H](CCN2C(=O)Cc2ccccc2)N1Cc1cccnc1,Percent Effect,"30.3 µM, […]",-5.465%
O=C(O)C(F)(F)F.O=C([C@H]1CCCO1)N1CCOC2(CCCN(c3ncccc3F)C2)C1 (stereo partly drawn),Percent Effect,"30.3 µM, […]",1.881%
Fc1ccc(F)c(CN2CCC(c3n[nH]c4ncccc34)CC2)c1.O=C(O)CC(O)(CC(=O)O)C(=O)O,Percent Effect,"30.3 µM, […]",65.45%
O=C(O)CC(O)(CC(=O)O)C(=O)O.c1cnc2[nH]nc(C3CCN(Cc4ccsc4)CC3)c2c1,Percent Effect,"30.3 µM, […]",-1.78%
Fc1cccc(CN2CCC(c3n[nH]c4ncccc34)CC2)c1F,Percent Effect,"30.3 µM, […]",18.42%
Cc1ccccc1OC1CCN(CC(=O)Nc2c(C)nn(C)c2C)CC1,Percent Effect,"30.3 µM, […]",11.58%
COCCC(=O)N1CC2(CCN(Cc3ccoc3)C2)C1,Percent Effect,"30 µM, 30.03 µM",-24.51%
Cc1cccc(CN2CCOCC3(CCN(C4CCOCC4)C3)C2)c1.O=C(O)C(F)(F)F.O=C(O)C(F)(F)F (stereo not drawn),Percent Effect,"30 µM, 30.03 µM",52.28%
O=C(O)C(F)(F)F.O=C(O)C(F)(F)F.c1ccc(CN2CCOCC3(CCN(C4CCOCC4)C3)C2)cc1 (stereo not drawn),Percent Effect,"30.3 µM, […]",-34.62%
Cc1cccc(CN2Cc3nccn3CC(CN3CCOCC3)C2)c1.O=C(O)C(F)(F)F.O=C(O)C(F)(F)F (stereo not drawn),Percent Effect,"30 µM, 30.03 µM",58.02%
Cc1noc(C)c1CN1Cc2nccn2CC(CN2CCOCC2)C1.O=C(O)C(F)(F)F.O=C(O)C(F)(F)F (stereo not drawn),Percent Effect,"30 µM, 30.03 µM",27.27%
Fc1ccc(CN2Cc3nccn3CC(CN3CCOCC3)C2)cc1.O=C(O)C(F)(F)F.O=C(O)C(F)(F)F (stereo not drawn),Percent Effect,"30 µM, 30.03 µM",39.42%
Fc1cccc(CN2CCOCC3(CCN(C4CCOCC4)C3)C2)c1.O=C(O)C(F)(F)F.O=C(O)C(F)(F)F (stereo not drawn),Percent Effect,"30 µM, 30.03 µM",30.04%
CCC(C(=O)Nc1ccc2c(C)n[nH]c2c1)N1CCCC1=O (stereo not drawn),Percent Effect,"30 µM, 30.03 µM",6.301%
CCN1N=C(C(=O)N2CCCC(c3nc(C)cs3)C2)CCC1=O (stereo not drawn),Percent Effect,"30.3 µM, […]",-15.61%
same,Percent Effect,"10 mM, 10 mM as filed; unlikely as a test dose",-12.74%
O=C(C1CCOC1)N1CCN(CCn2cccn2)c2ncccc2C1.O=C(O)C(F)(F)F (stereo not drawn),Percent Effect,"30.3 µM, […]",-86.89%
O=C(O)C(F)(F)F.O=C(O)C(F)(F)F.O=C(O)C(F)(F)F.c1ccc(CO[C@H]2CO[C@@]3(CCCN(Cc4cccnc4)C3)C2)nc1,Percent Effect,"30 µM, 30.03 µM",-28.27%
CN1CCN(C(=O)c2cc3sccc3n2Cc2ccc(Cl)cc2)CC1,Percent Effect,"30.3 µM, […]",99.49%
CN1CCN(C(=O)c2cc3sccc3n2Cc2ccccc2)CC1,Percent Effect,"30.3 µM, […]",20.51%
CN1CCN(C(=O)c2cc3sccc3n2Cc2ccccc2Cl)CC1,Percent Effect,"30.3 µM, […]",25.89%
CC1CCCN(Cc2c(C3CC3)n(CC(=O)N(C)C)c3ncccc23)C1.Cl (stereo not drawn),Percent Effect,"30.3 µM, […]",-32.63%
N#CCCN(CC1CCCO1)C(=O)c1ccsc1 (stereo not drawn),Percent Effect,"30.3 µM, […]",16.66%
same,Percent Effect,"10 mM, 10 mM as filed; unlikely as a test dose",-43.52%
O=C(CN(CC(O)c1ccc(F)cc1)C1CC1)NCc1cccs1 (stereo not drawn),Percent Effect,"30 µM, 30.03 µM",-22.68%
COc1ccc(CN2CCCC2Cn2nc(C)nc2C)cc1F (stereo not drawn),Percent Effect,"30 µM, 30.03 µM",13.69%
Cc1cnn(CC2CCCN2Cc2nc(C)c3ccccc3n2)c1 (stereo not drawn),Percent Effect,"30.3 µM, […]",99.14%
same,Percent Effect,"10 mM, 10 mM as filed; unlikely as a test dose",-68.59%
Cc1nc(C)n(CC2CCCN2Cc2nc(N)c3ccccc3n2)n1 (stereo not drawn),Percent Effect,"30 µM, 30.03 µM",-26.66%
Cc1nc(CN2CCCC2Cn2cccn2)nc2ccccc12 (stereo not drawn),Percent Effect,"30 µM, 30.03 µM",-97.44%
Cc1nc(C)n(CC2CCCN2Cc2nc(C)c3ccccc3n2)n1 (stereo not drawn),Percent Effect,10 µM,-1.729%
same,Percent Effect,"30.3 µM, […]",68.42%
Cc1cnn(CC2CCCCN2Cc2nc(C)c3ccccc3n2)c1 (stereo not drawn),Percent Effect,"30.3 µM, […]",-8.505%
same,Percent Effect,"10 mM, 10 mM as filed; unlikely as a test dose",-58.92%
Cc1nc(C)n(CC2CCCN2Cc2nc3ccccc3nc2C)n1 (stereo not drawn),Percent Effect,"30 µM, 30.03 µM",-3.332%
COc1ccc(C)cc1CN1CCCC1c1noc(C2CC2)n1 (stereo not drawn),Percent Effect,"30 µM, 30.03 µM",105.3%
COc1ccc(F)cc1CN1CCCC1Cn1nc(C)nc1C (stereo not drawn),Percent Effect,10 µM,-21.11%
COc1c(C)cnc(CN2CCCC2c2noc(C3CC3)n2)c1C (stereo not drawn),Percent Effect,"30 µM, 30.03 µM",-15.93%
Cc1cc(CN2CCCC2c2noc(C3CC3)n2)c2ccccc2n1 (stereo not drawn),Percent Effect,"30 µM, 30.03 µM",8.829%
COc1ccc(C)cc1CN1CCCC1Cn1nc(C)nc1C (stereo not drawn),Percent Effect,"30 µM, 30.03 µM",103.3%
